Source: PubChem BioAssay (EPA / NIEHS)
Records with an inconclusive call do not appear. Active and inactive are the calls of the source. How the source made its calls: active means hit-call score of the fitted dose curve at least 0.9, where 1 is the maximum; inconclusive means response in the unintended direction; inactive means score below 0.9.

molecular target: rat Peripheral-type Benzodiazepine Receptor (PBR), Tspo (gene 24230) (UniProt P16257); assay: NVS_MP_rPBR: NovaScreen (NVS) Membrane Protein Assay for rat Peripheral-type Benzodiazepine Receptor (PBR) (AID 2283335)
Sequence (P16257 whole entry, looked up): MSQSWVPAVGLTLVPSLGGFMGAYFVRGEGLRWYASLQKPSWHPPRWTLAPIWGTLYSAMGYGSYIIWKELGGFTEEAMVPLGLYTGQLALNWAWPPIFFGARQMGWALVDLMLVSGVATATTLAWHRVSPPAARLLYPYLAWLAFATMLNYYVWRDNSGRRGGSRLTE
In short: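 Single-concentration duplicate screening at 25 uM preceded concentration-series retesting of actives. Binding of a specific radioligand to rat kidney membrane PBR was read by filtration radiodetection after 1 h, with plate-wise positive and negative controls.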

SMILES	outcome	AC50
c1cnc2c(c1)ccc1cccnc12	inactive	–
CN(C)c1ccc(C(=C2C=CC(=[N+](C)C)C=C2)c2ccccc2)cc1	–	8.3 µM (active)
CC(C)c1c(C(=O)Nc2ccccc2)c(-c2ccccc2)c(-c2ccc(F)cc2)n1CC[C@@H](O)C[C@@H](O)CC(=O)O	–	0.729 µM (active)
CCCCCCCCCCCC	–	5.18 µM (active)
COc1cc(OC)nc(NC(=O)NS(=O)(=O)Nc2ccccc2C(=O)N(C)C)n1	inactive	–
O=C(NCc1ncc(C(F)(F)F)cc1Cl)c1c(Cl)cccc1Cl	–	0.005 µM (active)
C/C=C/C(=O)C1=C(C)CCCC1(C)C	–	16.8 µM (active)
CCCCCc1ccc(O)cc1	inactive	–
CCCCCCCC(OC)OC	inactive	–
CCCCc1oc2ccccc2c1C(=O)c1cc(I)c(OCCN(CC)CC)c(I)c1	–	10.9 µM (active)
CCCCCCCCCCCCCCCCCC[N+](C)(C)Cc1ccccc1	–	12.5 µM (active)
